# Measured values as given in PubChem BioAssay AID1159580 (chemical genetic matrix, 2015).
# About 2,000 (36%) of roughly 5,500 compounds were called active. Another 18% or so got no clear call; they are omitted. The list shows a part of the results. Values without a mark were called inactive. Cut-off read from the data, not from the text of the source: active = normalized growth mostly below about 0.91 (no sharp cut-off); inconclusive = no clear call, values can overlap the other calls; inactive = mostly above about 0.92.
# Assay: chemical genetic growth profiling, strain panel (AID 1159580);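 note: tested at 20 µM; growth read once vehicle control cultures reached saturation at 30 °C; 1 = growth at the plate median or of vehicle wells; lower values mean less growth of the strain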
# Conditions: S. cerevisiae deletion strains, growth OD
compound,measurement,setting,value
CC1(C)C(=O)N(CCN2CCC(C(=O)c3ccc(F)cc3)CC2)c2ccccc21,normalized growth,"locus YAL013W, strain DEP1, hits give low values",0.998
same,normalized growth,"locus YAL040C, strain CLN3, hits give low values",1.01
same,normalized growth,"locus YCL061C, strain MRC1 (second series), hits give low values",0.999
same,normalized growth,"locus YDR150W, strain NUM1, hits give low values",0.998
same,normalized growth,"locus YDR363W, strain ESC2, hits give low values",0.992
same,normalized growth,"locus YER002W, strain NOP16, hits give low values",1.01
same,normalized growth,"locus YGR229C, strain SMI1, hits give low values",0.993
same,normalized growth,"locus YNL128W, strain TEP1, hits give low values",1.03
same,normalized growth,"locus YNL175C, strain NOP13, hits give low values",1.02
same,normalized growth,"locus YNL197C, strain WHI3, hits give low values",1.02
same,normalized growth,"locus YNL224C, strain SQS1, hits give low values",1.02
same,normalized growth,"locus YNL322C, strain KRE1, hits give low values",1
same,normalized growth,"locus YOR083W, strain WHI5 (second series), hits give low values",0.969
same,normalized growth,"locus YPL055C, strain LGE1, hits give low values",0.982
CC1C(c2ccccc2)N(C)C(c2ccccc2)CC1(O)c1ccc(F)cc1 (stereo not given),normalized growth,"locus YAR019C, strain CDC15, hits give low values",0.988
same,normalized growth,"locus YBL105C, strain PKC1, hits give low values",0.991
same,normalized growth,"locus YBR135W, strain CKS1, hits give low values",0.99
same,normalized growth,"locus YBR136W, strain MEC1, hits give low values",0.994
same,normalized growth,"locus YBR160W, strain CDC28, hits give low values",0.995
same,normalized growth,"locus YDL017W, strain CDC7, hits give low values",0.997
same,normalized growth,"locus YDL028C, strain MPS1, hits give low values",1
same,normalized growth,"locus YDL101C, strain DUN1, hits give low values",0.986
same,normalized growth,"locus YDL108W, strain KIN28, hits give low values",1.01
same,normalized growth,"locus YDL132W, strain cdc53, hits give low values",0.989
same,normalized growth,"locus YDL214C, strain PRR2, hits give low values",0.976
same,normalized growth,"locus YDR052C, strain DBF4, hits give low values",0.995
same,normalized growth,"locus YDR054C, strain cdc34, hits give low values",0.993
same,normalized growth,"locus YDR226W, strain ADK1, hits give low values",0.992
same,normalized growth,"locus YDR477W, strain SNF1, hits give low values",0.992
same,normalized growth,"locus YER123W, strain YCK3, hits give low values",0.934
same,normalized growth,"locus YER133W, strain GLC7, hits give low values",0.995
same,normalized growth,"locus YFL009W, strain cdc4, hits give low values",0.989
same,normalized growth,"locus YFL029C, strain CAK1, hits give low values",0.99
same,normalized growth,"locus YFR003C, strain YPI1, hits give low values",0.999
same,normalized growth,"locus YFR019W, strain FAB1, hits give low values",0.996
same,normalized growth,"locus YFR028C, strain CDC14, hits give low values",0.984
same,normalized growth,"locus YGR040W, strain KSS1, hits give low values",0.997
same,normalized growth,"locus YGR052W, strain FMP48, hits give low values",1.11
same,normalized growth,"locus YGR092W, strain DBF2, hits give low values",0.968
same,normalized growth,"locus YHR030C, strain SLT2, hits give low values",1.26 [resistant] (active)
same,normalized growth,"locus YHR079C, strain IRE1, hits give low values",1.14
same,normalized growth,"locus YHR082C, strain KSP1, hits give low values",1.13
same,normalized growth,"locus YHR205W, strain SCH9, hits give low values",0.979
same,normalized growth,"locus YIL147C, strain SLN1, hits give low values",1
same,normalized growth,"locus YJL095W, strain BCK1, hits give low values",1.1
same,normalized growth,"locus YJL128C, strain PBS2, hits give low values",0.952
same,normalized growth,"locus YJL157C, strain FAR1, hits give low values",0.972
same,normalized growth,"locus YJR016C, strain ILV3, hits give low values",0.989
same,normalized growth,"locus YJR066W, strain TOR1 (second series), hits give low values",0.983
same,normalized growth,"locus YJR066W, strain TOR1, hits give low values",1.13
same,normalized growth,"locus YKL048C, strain ELM1, hits give low values",0.982
same,normalized growth,"locus YKL067W, strain YNK1, hits give low values",0.98
same,normalized growth,"locus YKL101W, strain HSL1, hits give low values",0.99
same,normalized growth,"locus YKL193C, strain SDS22, hits give low values",0.994
same,normalized growth,"locus YKL203C, strain TOR2, hits give low values",1.06
same,normalized growth,"locus YLR113W, strain HOG1, hits give low values",1.04
same,normalized growth,"locus YLR133W, strain CKI1, hits give low values",0.98
same,normalized growth,"locus YLR403W, strain SFP1, hits give low values",0.99
same,normalized growth,"locus YML070W, strain DAK1, hits give low values",0.973
same,normalized growth,"locus YMR001C, strain CDC5, hits give low values",0.982
same,normalized growth,"locus YMR205C, strain PFK2 (second series), hits give low values",0.989
same,normalized growth,"locus YMR277W, strain FCP1, hits give low values",0.997
same,normalized growth,"locus YNL006W, strain LST8, hits give low values",0.977
same,normalized growth,"locus YNL020C, strain ARK1, hits give low values",0.984
same,normalized growth,"locus YNL161W, strain CBK1, hits give low values",1
same,normalized growth,"locus YNL183C, strain NPR1, hits give low values",1.14
same,normalized growth,"locus YNL207W, strain RIO2, hits give low values",0.999
same,normalized growth,"locus YNL222W, strain SSU72, hits give low values",0.99
same,normalized growth,"locus YNL307C, strain MCK1 (second series), hits give low values",0.987
same,normalized growth,"locus YOL078W, strain AVO1, hits give low values",0.992
same,normalized growth,"locus YOL136C, strain PFK27, hits give low values",0.99
same,normalized growth,"locus YOR061W, strain CKA2, hits give low values",0.972
same,normalized growth,"locus YOR119C, strain RIO1, hits give low values",1.04
same,normalized growth,"locus YOR231W, strain MKK1, hits give low values",1.1
same,normalized growth,"locus YOR329C, strain SCD5, hits give low values",0.992
same,normalized growth,"locus YPL031C, strain PHO85, hits give low values",0.984
same,normalized growth,"locus YPL153C, strain RAD53, hits give low values",0.983
same,normalized growth,"locus YPL204W, strain HRR25, hits give low values",1
same,normalized growth,"locus YPL209C, strain IPL1, hits give low values",1
same,normalized growth,"locus YPL256C, strain CLN2, hits give low values",1.1
same,normalized growth,"locus YPR025C, strain CCL1, hits give low values",0.995
same,normalized growth,"locus YPR106W, strain ISR1, hits give low values",0.999
same,normalized growth,"locus YPR111W, strain DBF20, hits give low values",0.99
same,normalized growth,"strain NNK1, hits give low values",0.998
same,normalized growth,"strain TSCII, hits give low values",0.987
